# Shown are actives, neighbours in structure and some others; about 4.8% of the full set was active somewhere.
# DAX1 inh-1 = DAX1 (NR0B1) inhibition, primary screen | HEK293T StAR-luciferase reporter, SF-1/DAX-1 repression relief | actives 1.1% (n = 370,000) | AID 652010 | inhibition, % at 6.8 µM;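 active means inhibition above the mean over all tested compounds plus 3 SD, cut at about 3.6% in these data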;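 further: higher inhibition means more luminescence from relief of DAX-1 repression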
# ssDAF12 agonist = activators of S. stercoralis DAF-12 nuclear receptor; activation, % at 6.8 µM; actives 1% (n = 370,000); AID 652126; HEK293 ssDAF-12/GRIP1 lit1-tk-luc reporter, luminescence; % of 3 µM dafachronic acid response;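 active means activation above the mean over all tested compounds plus 3 SD, cut at about 0.9% in these data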
# hcDAF12 agonist = H. contortus DAF-12 activation, primary screen. actives 1.4% (n = 370,000). activation, % at 6.8 µM. HEK293 hcDAF-12 lit1-tk-luc reporter, luminescence; 0% DMSO, 100% Δ7-dafachronic acid;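 active means activation above the mean of all tested compounds plus 3 SD, cut at about 5.5% in these data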
# SMARCA2 act = SMARCA2 function activation, primary screen; MG213 cells, MMTV-luciferase reporter, dexamethasone, overnight; activation, % at 9.1 µM; actives 1% (n = 370,000); AID 652017; in the data active means activation above about 7.8%
# hgDAF12 agonist = hgDAF-12 agonism, primary luciferase screen. HEK293 GAL4-hgDAF12 UAS-luciferase reporter, agonist luminescence; normalized to butyrate control. activation, % at 6.8 µM. actives 1.8% (n = 370,000);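 active means activation above a cutoff set at the mean of all screened compounds plus 3 SD, cut at about 10% in these data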
# DAX1 inh-2 = inhibitors of human orphan nuclear receptor DAX1 (NR0B1) | HEK293 Gal4-DAX1 luciferase reporter, luminescence | inhibition, % at 6.75 µM | actives 0.99% (n = 340,000) | AID 504766;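 active means inhibition above the mean over all tested compounds plus 3 SD, cut at about 4.2% in these data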;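 further: inhibition shows as a rise in luminescence from relieved DAX1 repression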
# Target sequence (P51843 207-470 limits assumed): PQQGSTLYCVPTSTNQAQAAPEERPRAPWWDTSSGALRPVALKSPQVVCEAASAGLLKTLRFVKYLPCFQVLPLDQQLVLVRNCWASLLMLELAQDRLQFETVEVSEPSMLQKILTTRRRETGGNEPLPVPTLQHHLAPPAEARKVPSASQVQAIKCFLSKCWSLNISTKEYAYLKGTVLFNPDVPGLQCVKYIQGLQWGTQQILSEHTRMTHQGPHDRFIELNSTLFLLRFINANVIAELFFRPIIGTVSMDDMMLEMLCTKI
# Hits are given with their value; i = inactive; nt = no result shown.
SMILES,DAX1 inh-1,ssDAF12 agonist,hcDAF12 agonist,SMARCA2 act,hgDAF12 agonist,DAX1 inh-2
O=C(c1cncnc1)N1CCC(n2nnc3ncccc32)CC1,i,i,i,i,i,nt
CCOC(=O)CN1C(=O)S/C(=C/c2ccc(C)o2)C1=O,i,i,i,i,i,i
CN1C(=O)/C(=C/c2ccc(OCc3cccc(F)c3)cc2)NC1=S,i,1.4,i,i,i,i
COC(=O)c1ccc2c(c1)C(=O)/C(=C/c1ccc(O)cc1)O2,i,i,i,i,i,i
COCC1CN(CCc2ccc(F)cc2)S(=O)(=O)c2c(OCCN3C(=O)[C@@H]4[C@H](C3=O)[C@@H]3C=C[C@H]4C3)cccc2O1 (stereo partly drawn),i,i,i,i,i,nt
Cc1ccc(C(=O)Nc2nnc(COCCO)s2)cc1,i,1.0,6.0,i,i,nt
CCOC(=O)c1sc2nc3c(SCCC#N)cc(C(=O)c4cc(F)ccc4O)cn3c(=O)c2c1C,i,1.5,i,i,i,i
C=Cn1cc[n+](CC(=O)c2cccs2)c1,i,i,5.6,i,i,i
Cc1nnc2n(c1=O)N=C(c1ccc(Cl)cc1)CS2,i,i,6.0,i,i,i
CCCN1CCC2(CC1)NC(C(=O)O)Cc1c2[nH]c2ccccc12 (stereo not drawn),nt,nt,nt,nt,nt,i
COC(=O)c1ccc(N=NN2CCCCCC2)cc1,i,i,i,i,i,i
CCCCOCCCNC(=O)C[C@H]1C(=O)N(CCCOC)C2=CCCCC[C@]21C(=O)OC,i,i,i,i,i,nt
Cc1cc(NC(=O)c2ccc(NS(=O)(=O)c3ccccc3)cc2)no1,i,i,i,i,i,nt
CCc1nc2c(OCCOc3ccc(F)cc3)cccn2c1N(C)C(=O)c1ccco1,i,i,i,i,i,nt
CCc1c(C)nc2cc(-c3cccc(Br)c3)[nH]n2c1=O,i,1.0,6.4,i,i,i
COc1ccc(C(=O)/C=C/Nc2cccc(C)n2)cc1OC,i,i,i,i,11,i
CNCc1cc(Br)c(OCC(=O)Nc2ccccc2OC)c(OC)c1,i,i,i,i,i,i
O=C(CSc1cccs1)Nc1ccc(Cl)cc1,i,i,i,i,i,4.9
COc1cc(NS(=O)(=O)c2ccc(NC(=S)NC(=O)c3sc4ccccc4c3Cl)cc2)ncn1,i,i,i,10.6,i,i
Cc1cccn2cc(-c3ccc(S(=O)(=O)N4CCCCC4)cc3)nc12,i,i,i,i,i,i
CC1=CC(=O)Nc2ccccc2S1,i,1.1,5.7,i,11.0,i
O=C(CSc1nnc2ccccn12)N1CCc2ccccc2C1,i,i,i,i,i,i
Cc1ccc(-c2cc3c(N=O)c4ccccc4c-3n[nH]2)cc1,i,i,i,i,i,i
Cc1ccc(C)c(C(=O)Nc2nc3ccccc3[nH]2)c1,i,i,i,i,i,i
CC1=C(C(=O)c2ccccc2)C(c2ccc(O)cc2)NC(=S)N1 (stereo not drawn),i,i,i,i,i,4.4
SMILES,DAX1 inh-1,ssDAF12 agonist,hcDAF12 agonist,SMARCA2 act,hgDAF12 agonist,DAX1 inh-2
NS(=O)(=O)c1ccc(N=Nc2c(O)c(C(=O)O)cc3ccccc23)cc1,i,i,i,i,i,i
CCC(=O)Nc1cccc(-c2nc3ccccc3c(=O)o2)c1,i,i,i,i,i,i
COc1ccc(C(=O)NC2=NCCS2)cc1,i,i,i,i,12,i
Cc1csc(NC(=O)c2sccc2C)n1,i,i,i,i,12,i
O=C(O)c1ccccc1-c1ccccc1C(=O)Nc1ccc(-c2nc3cc(Cl)ccc3o2)cc1,i,i,i,i,i,i
CCn1c2ccccc2c2nn(C)c(=N)nc21,i,i,i,i,i,i
CCc1ccccc1-c1cc(C(=O)OC)c2n(c1=O)CCC2,i,i,i,i,i,nt
Cc1ccc(NC(=O)c2cncc(Br)c2)cc1S(=O)(=O)N(C)C,i,1.4,i,i,i,i
Cn1cc(CN2CCc3c([nH]c4ccccc34)C2C(C)(C)C)cn1 (stereo not drawn),i,i,5.9,i,i,i
Cc1csc(Nc2ccccc2)n1,i,i,i,i,i,i
CC(=O)c1ccc(NC(=O)Nc2ccccc2)cc1,3.6,i,i,i,13,i
Cc1cc(N=Nc2ccccc2)cc(C)c1NC(=O)C(F)(F)F,i,i,i,i,i,5.1
COc1ccc(CC(=O)Nc2cccc(-c3cn4ccccc4n3)c2)cc1,i,i,i,i,i,5.4
COc1ccc(C2NC(=S)N(Cc3ccc(Cl)cc3)C(C)=C2C(C)=O)cc1 (stereo not drawn),i,i,i,i,i,nt
O=C(CCCc1nc(-c2ccccc2)no1)NC1CCCCC1,i,1.1,i,i,i,i
O=C(COc1ncnc2cc(Cl)ccc12)c1ccc2c(c1)OCCO2,i,i,i,i,i,4.8
O=c1oc(-c2ccc(Br)cc2)nc2ccccc12,i,0.9,i,i,i,i
COCC(=O)N1[C@H](CO)[C@@H](c2ccc(-c3cccnc3)cc2)[C@H]1CN(C)S(=O)(=O)c1ccccc1[N+](=O)[O-],i,i,i,i,i,nt
COc1ccc(C)cc1S(=O)(=O)NCC(c1ccc2c(c1)OCO2)N1CCN(C)CC1 (stereo not drawn),3.7,i,i,i,i,i
O=c1[nH]c(Cc2ccccc2)nc2scc(-c3ccccc3)c12,i,i,i,i,i,i
CCc1sc(C(=O)Nc2ccc3c(c2)OCCO3)cc1Br,7.1,i,i,i,10.9,i
COc1cc2c(cc1NC(=O)COC(=O)C(CCSC)NC(=O)c1ccccc1Cl)oc1ccccc12 (stereo not drawn),i,2.5,i,i,i,i
Cc1ccc(OCC(=O)Nc2cccc(O)c2)cc1C,i,i,i,i,11,i
COc1ccccc1C(=O)Nc1nnc(SCC(=O)NCc2ccco2)s1,nt,nt,nt,nt,nt,i
Cc1nc(-c2ccc(NC(=O)c3ccccc3Br)cc2)cs1,i,i,i,i,20.6,i
SMILES,DAX1 inh-1,ssDAF12 agonist,hcDAF12 agonist,SMARCA2 act,hgDAF12 agonist,DAX1 inh-2
Cn1c(C(=O)N[C@@H](C(=O)O)c2ccccc2)cc2cc(Cl)ccc21,i,i,5.9,i,i,i
Clc1cccc(/C=N\Nc2nccs2)c1,i,0.9,i,i,11,i
CC[C@H](CCCc1ccc(OC)cc1)CCC(=O)N1CCOCC1,i,i,i,i,i,nt
COC(=O)[C@]12C[C@H](CC(=O)N3CCOCC3)C(=O)N(Cc3ccc(Cl)cc3Cl)C1=C[C@H](C(C)(C)C)O[C@@H]2C,i,i,i,i,i,nt
CCCCOCC1CN(CCCC)S(=O)(=O)c2c(NCc3cc(OC)c(OC)c(OC)c3)cccc2O1 (stereo not drawn),i,i,i,i,i,nt
COc1ccc(OC)c(C(C)NC(=O)c2ccc(Br)cc2)c1 (stereo not drawn),i,i,i,i,i,8.4
O=C(Nc1ccc(Cl)c(Cl)c1)N1CCC(N2CCCCC2)CC1,i,i,i,i,i,i
